Measured values: PubChem BioAssay (NCATS)
A number with no mark means an inactive call. Calls come from the whole dose curve; as a rule, active = well fitted activation curve with a large enough effect; inconclusive = small, poorly fitted or top-dose-only effect; inactive = flat fitted curve, though single readings scatter.

test: Cellular Toxicity (caspase-3) SK-N-SH (AID 661); conditions: SK-N-SH caspase-3 activation, qHTS, DMSO as zero, staurosporine as full; series mostly up to 91.7 µM; caspase-3 activation: at the top concentration;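 note: 0% = DMSO basal and 100% = 10 µM staurosporine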
In short: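 Caspase 3/7 activation was read by luminogenic substrate cleavage after 16 hour treatment of SK-N-SH cells. Signal was scaled between DMSO and 10 uM staurosporine, and concentration-response data were fitted with the Hill equation for AC50.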

| Compound | caspase-3 activation [%] |
| --- | --- |
| CCCCCCc1ccc(-c2ccc(C#N)cc2)cc1 | -0.549 |
| Nc1cnn([C@@H]2O[C@H](CO)[C@@H](O)[C@H]2O)c(=O)n1 | -0.276 |
| CCCCCCCCOc1ccc(C(=O)O)cc1 | -2.18 |
| Oc1c(Cl)cc(Cl)c(Cl)c1Cl | -0.131 |
| CC(C)OCC1CO1 (stereo unspecified) | 0.426 |
| C/C(Cl)=C/CCl | -0.619 |
| CCCCNCC | 1.4 |
| O=c1[nH]ncc2ccccc12 | -0.913 |
| c1ccc(COCc2ccccc2)cc1 | 0.652 |
| O=[N+]([O-])c1cccc(I)c1 | 1.46 |
| Nc1ccc2c(c1)C(=O)c1ccccc1C2=O | -5.84 |
| c1ccc2c(c1)ccc1ccccc12 | 0.803 |
| Nc1ccc(N=Nc2ccccc2)c(N)c1 | -7.16 |
| Cc1ccc(C(=O)O)cc1[N+](=O)[O-] | 0.784 |
| COc1ccc([N+](=O)[O-])cc1N | 0.373 |
| OCC(CO)(CBr)CBr | 1.08 |

| Compound | caspase-3 activation [%] |
| --- | --- |
| Nc1cc(C(=O)O)c(O)c(S(=O)(=O)O)c1 | -1.29 |
| Oc1ccc2c(c1)OCO2 | 1.7 |
| c1ccncc1 | -1.3 |
| CC(=O)OC1CC(C)OC(C)O1 (stereo unspecified) | 0.674 |
| O=C(OCc1ccccc1)c1ccccc1O | 1.19 |
| C/C=C/C=C/C=O | 24 |
| CCN(CC)c1ccc2c(C)cc(=O)oc2c1 | -0.632 |
| c1c[nH]cn1 | -1.12 |
| c1ccc(SCCSc2ccccc2)cc1 | 0.951 |
| O=C(O)/C=C/c1ccc(/C=C/C(=O)O)cc1 | -7.4 |
| CCCCOC(=O)COc1ccc(Cl)cc1Cl | 1.01 |
| CC(=O)OC(C(=O)c1ccccc1)c1ccccc1 (stereo unspecified) | 0.474 |
| CCCCCCN | 0.851 |
| CC(=O)Nc1cccc(C)c1 | 8.24 |
| CCC(Cl)CC(Cl)C(Cl)C(Cl)C(Cl)C(C)Cl (stereo unspecified) | 0.603 |
